Compounds with a hit are over-represented: about 17% of the library has one in this group of screens.
TGFb inhibitor: inhibitors of TGF-b signaling; Potency, µM (highest dose often 46.1 µM), for inactives: at the top dose activity, negative = inhibition, actives largely listed as inhibitors; HepG2 CAGA-GFP TGF-b/SMAD3 reporter, GFP fluorescence, 18 h; TGF-beta stimulated, 500 pg/mL final; hit rate 1.2% among 410,000; note: % is set by controls: 0 for no effect and ±100 for the full control effect; nearly all actives have a fitted effect of over 65% in size
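Read-out: total well GFP (ex488/em500-530) summed from mean per-cell fluorescence. Cells: HEPG2 CAGA-GFP, 1% FBS DMEM, 18 h at 37 degrees C with 500 pg/mL final TGF-beta. Unstimulated wells served as the full-inhibition control; stimulated DMSO wells = 0%.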
ATXN2 expr inh: inhibitors of ATXN2 expression; AID 1745845; HEK-293 ATXN2-luciferase reporter, luminescence, 24 h; hit rate 0.72% among 360,000; Potency, µM (series often up to 57 µM), for inactives: top-dose activity change, negative = inhibition, most hits filed as inhibitors; note: % is set by controls: 0 for no effect and ±100 for the full control effect; nearly all actives have a fitted effect of over 55% in size
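qHTS (up to 57 uM final) was run with 24 h compound exposure of reporter cells at 37 °C. Each well was multiplexed: SteadyGlo luminescence measured ATXN2-luciferase expression after a fluorogenic Gly-Phe-AFC viability readout (25 uM final).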
TDP1 cell noCPT: qHTS for Inhibitors of human tyrosyl-DNA phosphodiesterase 1 (TDP1): qHTS in cells in absence of CPT | DT40 Tdp1-/- hTDP1 cells, no CPT, ATP luminescence, 48 h | Potency, µM (top dose mostly 46.2 µM), for the others: at the highest dose activity change, negative = growth inhibition, most hits filed as inhibitors | hit rate 15% among 420,000 | AID 686978, 2013; note: % is set by controls: 0 for no effect and ±100 for the full control effect; nearly all actives have a fitted effect of over 55% in size
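Growth kinetics read by CellTiter-Glo luminescence after ≥48 hr at 37 °C. Cells: DT40 Tdp1-/- stably carrying human TDP1, 400 per well, compound exposure in the absence of CPT (DMSO vehicle).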
TDP1 cell CPT: DT40-hTDP1 cell growth loss with CPT; chicken DT40 Tdp1-/-;hTDP1 cells + 20 nM CPT, ATP luminescence, 48 h; Potency, µM (highest dose often 46.2 µM), for the others: at the top dose activity change, negative = growth inhibition, actives largely listed as inhibitors; hit rate 12% among 420,000; note: % is set by controls: 0 for no effect and ±100 for the full control effect; nearly all actives have a fitted effect of over 55% in size
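Cell growth measured by CellTiter-Glo luminescence after a minimum 48 h, 37 C compound exposure with 20 nM CPT in Tdp1-knockout DT40 cells stably expressing hTDP1, seeded 400/well; qHTS titration format.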
HepG2 tox: kills HepG2 cells in TGF-b inhibitor counter-screen | HepG2 CAGA-GFP viability, ATP luminescence, 18 h | hit rate 0.76% among 410,000 | AID 588856 | Potency, µM (doses to about 46.1 µM), without a hit: at the highest dose activity change, negative = cytotoxicity, usual class: cytotoxic
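CellTiter-Glo luminescence gave cytotoxicity after 18 hours at 37 degrees C. The cells were HepG2 CAGA-GFP in 1% FBS DMEM, stimulated with 500 pg/mL TGF-beta after compound addition. %Activity was normalised to no-cell wells (complete cell-killing) and DMSO (no toxicity), and curves were fitted and classified.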
S2 tox: reduces viability in counter-screen for ATXN expression inhibitors; S2 cells (HEK-293 line with an ATXN2-luciferase reporter) viability, CellTiter-Fluor protease fluorescence, 24 h; Potency, µM (top dose mostly 56.7 µM), actives largely listed as cytotoxic; hit rate 0.49% among 400,000; note: nearly all actives have a fitted effect of over 40% in size
* = called active by the depositor; i = inactive; ? = inconclusive; / = not tested or not shown; [ ] = remark or other dose. Calls come from the whole dose curve; as a rule, active = well fitted curve in the direction sought with a large enough effect; inconclusive = small, poorly fitted or top-dose-only effect, or another doubt; inactive = no such curve, though single readings can be large; an effect the other way counts as inactive or inconclusive. Potency is the fitted concentration of half-maximal effect.

SMILES	TGFb inhibitor	ATXN2 expr inh	TDP1 cell noCPT	TDP1 cell CPT	HepG2 tox	S2 tox
CC(C)(C)C(=O)Nc1cccc(C(=O)OCc2cc(=O)n3nc(C4CC4)sc3n2)c1	-2%	8%	18µM*	?	2%	?
CCOC(=O)c1c(-c2ccccc2Cl)csc1NC(=O)c1cc(S(=O)(=O)N2CCOCC2)ccc1C	-5%	-3%	7.3µM*	10µM*	9%	i
COc1ccc(C(=O)CCc2ccc(OC)c(OC)c2)cc1	-7%	-2%	18µM*	?	11%	i
Cc1nn(CC(O)COc2ccc3c(c2)CCC3)c(C)c1C (stereo not given)	21%	6%	21µM*	?	4%	?
COc1cc(C(=O)c2ccc3c(c2)OCO3)cc(OC)c1OC	-1%	-11%	5.2µM*	2.6µM*	9%	?
CCOC(=O)CSc1nnc(COc2ccc3ccccc3c2)o1	2%	-16%	?	?	-13%	i
CN1CCN(C(=O)c2ccc(CSc3ccc(Cl)cc3)cc2)CC1	-5%	-28%	23µM*	21µM*	4%	?
CCCc1[nH]n(-c2nc3ccccc3s2)c(=O)c1C=NCC(C)C	4%	3%	23µM*	?	14%	i
O=C(NCc1ccccc1)C(c1ccccc1)n1c(-c2ccccn2)nc2ccccc21 (stereo not given)	/	/	-25%	-24%	/	/
COc1ccc(C(C)(O)c2nc(-c3ccccc3OC)cs2)cc1 (stereo not given)	8%	-15%	13µM*	9.2µM*	-24%	i
CCN1CCN(C(c2ccccc2)c2nnnn2Cc2ccc(OC)cc2)CC1 (stereo not given)	-2%	-14%	-6%	-17%	1%	i
Cn1c(=O)c2c(nc(Cc3ccc(N)cc3)n2C)n(C)c1=O	-2%	-2%	-1%	-22%	-4%	i
CCOC(=O)c1ccc(NC(=O)NCCOCCn2c(=O)oc3ccccc32)cc1	?	-18%	?	?	-11%	i
NCCCC(N)CC(=O)NCC1NC(=O)C(CO)NC(=O)C(N)CNC(=O)C(C2CCN=C(N)N2)NC(=O)C(=CNC(N)=O)NC1=O (stereo not given)	/	12%[0.709 µM]	/	/	/	i[0.575 µM]
Cn1c2c(c(=O)n(C)c1=O)C(C(F)(F)F)(C(F)(F)F)N=C(CCC1CCCCC1)N2	?	?	3.7µM*	2.6µM*	-31%	i
COc1ccccc1NC(=O)c1cc[n+](C)cc1	-2%	/	-2%	0%	4%	i
CCCS(=O)(=O)c1ncc(Cl)c(C(=O)N2CCN(c3ccc(OC)cc3)CC2)n1	4µM*	/	3.7µM*	2.1µM*	4.5µM*	/
Cc1ccccc1N1CC(c2nc3ccccc3n2CCC2CCCCC2)CC1=O (stereo not given)	?	?	10µM*	13µM*	-103%	/
CC(NC(=O)c1ccc(C#N)cc1)C1CC2CCC1C2 (stereo not given)	-1%	2%	-15%	-24%	1%	i
O=C(N/N=C/c1cccnc1)c1cc(-c2ccc(Cl)cc2)nc2ccccc12	-9%	/	8.2µM*	?	-19%	i
O=C(CSc1nc2cc3ccccc3cc2[nH]1)Nc1cccc(C(F)(F)F)c1	?	-20%	21µM*	18µM*	-91%	i
CCc1nc2ccc(C(=O)NCCN3CCOCC3)cn2c1N(C=O)Cc1ccc(OC)cc1	1%	9%	-3%	12%	-1%	i
C/C(=N\OCC(=O)OC(C)C(=O)Nc1ccc(C)c(S(=O)(=O)N2CCOCC2)c1)c1ccc2c(c1)OCO2 (stereo not given)	-3%	4%	3%	-14%	-1%	i
CC(Sc1nncn1C)C(=O)NCc1ccc2c(c1)OCO2 (stereo not given)	?	1%	-7%	-1%	4%	i
CCOc1ccccc1N(C)C(=O)c1cc(S(=O)(=O)NCCc2ccc(Cl)cc2)ccc1F	?	?	?	?	-22%	?
SMILES	TGFb inhibitor	ATXN2 expr inh	TDP1 cell noCPT	TDP1 cell CPT	HepG2 tox	S2 tox
COc1ccc(-c2cc(=O)oc3cc(OC(C)C(=O)NCc4ccccn4)ccc23)cc1 (stereo not given)	2%	-16%	?	21µM*	-14%	i
O=C(CN1CCN(Cc2ccc(Cl)cc2)CC1)N/N=C/C=C/c1ccccc1[N+](=O)[O-]	?	-18%	18µM*	?	-5%	?
CN(C)C(=O)c1ccc(NC(=O)c2ccccc2Sc2ccccc2C#N)cc1	-5%	-12%	-11%	-13%	0%	i
CC(=O)Nc1ccc(S(=O)(=O)NC2(C(F)(F)F)C(=O)Nc3c2c(=O)[nH]c(=O)n3-c2ccc(C)c(C)c2)cc1 (stereo not given)	-1%	11%	-1%	2%	-25%	i
CCN(CC)C(=O)CC(c1ccccc1)c1ccco1 (stereo not given)	3%	-4%	-21%	-30%	-3%	i
CCc1ccc(CNC(=O)C2Cc3cc(S(=O)(=O)N4CCCCCC4)ccc3N2C(C)=O)cc1 (stereo not given)	-26%	-4%	?	23µM*	-5%	i
Cc1cc(=O)oc2cc(OCC(=O)NCc3ccccn3)ccc12	-10%	3%	3%	-1%	2%	i
CCOc1cc(/C=N/Nc2nc(Nc3ccccc3)nc(N3CCCCC3)n2)ccc1OCC(=O)O	-5%	12%	-23%	-12%	-14%	i
COc1ccccc1-c1nc(CNC(=O)NC2CCCCC2)c(C)o1	-13%	0%	-8%	-16%	-3%	i
Cc1cc([N+](=O)[O-])ccc1NC(=O)CN1C2CCC1CC(NC(=O)NC13CC4CC(CC(C4)C1)C3)C2 (stereo not given)	-21%	-22%	5.2µM*	15µM*	-21%	i
Cn1cnc(C(=O)NC2CCN(C(=O)OC(C)(C)C)CC2)c1C(=O)NC1CCN(C(=O)OC(C)(C)C)CC1	8%	14%	3%	3%	10%	i
O=C(NC1=NCCS1)C1CCN(S(=O)(=O)c2ccccc2C(F)(F)F)CC1	-8%	-1%	-11%	-25%	-8%	i
COCC(=O)N1CCCC(C(=O)c2ccc(-c3ccccc3)c(F)c2)C1 (stereo not given)	-1%	-24%	15µM*	21µM*	-7%	i
Cc1nn(C(=O)c2c(F)cccc2F)c(C)c1S(=O)(=O)N1CCCCCC1	-15%	4%	-10%	-2%	-4%	i
CC1(C(=O)NS(=O)(=O)C2CC2)CCCN(C(=O)c2c(F)cccc2F)C1 (stereo not given)	-10%	4%	4.6µM*	5.2µM*	-3%	i
O=C(c1cc(F)c(F)c(F)c1F)N1CCN(C(=O)C2CCCO2)CC1 (stereo not given)	?	1%	-7%	2%	-4%	i
CCOC(=O)N1CCN(C(=O)c2ccc(CSc3ccc(Cl)cc3)cc2)CC1	?	-29%[11.3 µM]	7.3µM*	?	-5%	?

Screening results deposited in PubChem BioAssay by National Center for Advancing Translational Sciences (NCATS).
